Measurements from PubChem BioAssay (NCATS).
“And” between values parts separate entries of the source, which are not always exact repeats. Equal values may be shown once. Unmarked numbers belong to inactive results. Results filed as inconclusive are left out. The source made the active and inactive calls. Unless noted, calls come from the whole dose curve; as a rule, active = well fitted curve in the direction sought with a large enough effect; inconclusive = small, poorly fitted or top-dose-only effect, or another doubt; inactive = no such curve, though single readings can be large; an effect the other way counts as inactive or inconclusive.

Target: Tumor necrosis factor (Homo sapiens) (UniProt P01375)
Test: qHTS assay to identify small molecules that stimulate Tumor Necrosis Factor-alpha (TNF-alpha) secretion (AID 651757; active = well fitted curve in the direction sought with a large enough effect in the signal ratio; the % refers to the signal ratio; note: 0% is about no effect)
Details: Human cells, HTRF 665/615 ratio; series mostly up to 92.2 µM; activation (TNF-alpha secretion): at the top concentration
In short: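 THP-1 cells (3000/well) exposed to compounds 17 hrs at 37 C. Secreted TNF-alpha detected by HTRF with cryptate- and XL665-labeled anti-TNF-alpha antibodies after 3 hr at room temperature.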

Tumor necrosis factor (Homo sapiens), sequence (P01375 whole entry, looked up): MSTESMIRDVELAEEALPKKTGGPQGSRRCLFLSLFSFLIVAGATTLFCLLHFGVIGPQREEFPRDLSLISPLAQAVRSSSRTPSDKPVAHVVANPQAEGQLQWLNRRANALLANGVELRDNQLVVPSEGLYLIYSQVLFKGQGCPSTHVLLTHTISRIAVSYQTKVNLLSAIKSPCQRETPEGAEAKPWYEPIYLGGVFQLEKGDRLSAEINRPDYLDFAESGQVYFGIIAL

| Compound | outcome | activation (TNF-alpha secretion) [%] |
| --- | --- | --- |
| O=C(O)COc1ccc(Cl)cc1Cl | inactive |  |
| ClC1=C(Cl)C2(Cl)C3C4C=CC(C4)C3C1(Cl)C2(Cl)Cl (stereo not given) |  | 1.2 |
| O=S1OCC2C(CO1)C1(Cl)C(Cl)=C(Cl)C2(Cl)C1(Cl)Cl (stereo not given) |  | 3.48 |
| c1ccc(N=Nc2ccccc2)cc1 |  | 0.0199 |
| CCOCN(C(=O)CCl)c1c(C)cccc1CC |  | -0.0928 |
| CNC(=O)O/N=C/C(C)(C)SC |  | -0.116 |
| CCNc1nc(Cl)nc(NC(C)C)n1 |  | 0.0597 |
| C=CCc1ccc(OC)cc1 |  | -0.386 |
| ClC1=C(Cl)C2(Cl)C3C(Cl)C=CC3C1(Cl)C2(Cl)Cl (stereo not given) |  | 1.12 |
| ClC1=C(Cl)C2(Cl)C3C4CC(C5OC45)C3C1(Cl)C2(Cl)Cl (stereo not given) |  | 0.285 |
| ClC(Cl)=C(c1ccc(Cl)cc1)c1ccc(Cl)cc1 | inactive |  |
| CCc1cccc(CC)c1N(COC)C(=O)CCl |  | 0.285 |
| C/C=C/c1ccc2c(c1)OCO2 |  | 0.145 |
| C=CCc1ccc2c(c1)OCO2 |  | 0.295 |
| COP(=S)(OC)Oc1ccc([N+](=O)[O-])cc1 |  | 0.462 |

Test system: not listed separately
Test: qHTS assay to identify small molecules that stimulate interleukin-8 (IL-8) secretion (AID 651758; active = well fitted activation curve with a large enough effect in the signal ratio; the % refers to the signal ratio; note: potency is the fitted concentration of half-maximal effect; for activation: 0% is about no effect)
Details: HTRF ratio (665/615); series mostly up to 92.2 µM; activation: at the top concentration
In short: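 Secreted IL-8 measured by TR-FRET sandwich (cryptate and XL665 antibodies) from THP-1 cells exposed to compound overnight (16 hrs, 37 C).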

| Compound | Potency | activation [%] |
| --- | --- | --- |
| ClC1=C(Cl)C2(Cl)C3C4C=CC(C4)C3C1(Cl)C2(Cl)Cl (stereo not given) | 42.2 µM (active) |  |
| O=S1OCC2C(CO1)C1(Cl)C(Cl)=C(Cl)C2(Cl)C1(Cl)Cl (stereo not given) | 66.8 µM (active) |  |
| CCOCN(C(=O)CCl)c1c(C)cccc1CC |  | 30.2 |
| CNC(=O)O/N=C/C(C)(C)SC |  | -14.4 |
| CCNc1nc(Cl)nc(NC(C)C)n1 |  | 17.3 |
| ClC1=C(Cl)C2(Cl)C3C(Cl)C=CC3C1(Cl)C2(Cl)Cl (stereo not given) | 26.6 µM (active) |  |
| ClC(Cl)=C(c1ccc(Cl)cc1)c1ccc(Cl)cc1 |  | 5.7 |
| C=CCc1ccc2c(c1)OCO2 |  | 16.9 |

Test system: not listed separately
Test: qHTS assay for environmental chemicals that activate the Aryl hydrocarbon Receptor (AhR) signaling pathway (AID 651777); note: % of control where 0% means no effect; nearly all actives have a fitted effect of over 15% in size
Details: 1A2-DRE human hepatoma cells, luciferase, 24 h; activation: hits give high values
In short: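 Luminescence (One-Glo, 30 min, room temperature) reports AhR-driven luciferase in stably transfected human hepatoma cells bearing DRE and CYP1A2 promoter. Cells (1,200/well) were treated with compound for 24 hr at 37 C in qHTS format.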

| Compound | activation |
| --- | --- |
| O=S1OCC2C(CO1)C1(Cl)C(Cl)=C(Cl)C2(Cl)C1(Cl)Cl (stereo not given) | -0.06% |
| c1ccc(N=Nc2ccccc2)cc1 | -0.472% and 1.23% |
| CCOCN(C(=O)CCl)c1c(C)cccc1CC | -0.995% and 0.961% |
| CCNc1nc(Cl)nc(NC(C)C)n1 | -0.785% and 0.245% |
| C=CCc1ccc(OC)cc1 | 0.798% |
| ClC1=C(Cl)C2(Cl)C3C(Cl)C=CC3C1(Cl)C2(Cl)Cl (stereo not given) | -0.719% |
| ClC1=C(Cl)C2(Cl)C3C4CC(C5OC45)C3C1(Cl)C2(Cl)Cl (stereo not given) | -0.344% |
| CCc1cccc(CC)c1N(COC)C(=O)CCl | -1.54% and -2.21% |
| COP(=S)(OC)Oc1ccc([N+](=O)[O-])cc1 | 0.87% and 0.313% |

Target: Peroxisome proliferator-activated receptor alpha (Homo sapiens) (UniProt Q07869)
Test: qHTS assay for small molecule agonists of the peroxisome proliferator-activated receptor alpha (PPARalpha) signaling pathway (AID 651778); note: % of control where 0% means no effect
Details: PathHunter PPARalpha complementation, chemiluminescence, 6 h; hits give high values
In short: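 Chemiluminescence from complemented enzyme reported PPARalpha activation in cells after 6 hr of compound treatment at 37 C. The detection reagent was incubated for 60 min at room temperature, and compounds were scored as agonists.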

Peroxisome proliferator-activated receptor alpha (Homo sapiens), sequence (Q07869 whole entry, looked up): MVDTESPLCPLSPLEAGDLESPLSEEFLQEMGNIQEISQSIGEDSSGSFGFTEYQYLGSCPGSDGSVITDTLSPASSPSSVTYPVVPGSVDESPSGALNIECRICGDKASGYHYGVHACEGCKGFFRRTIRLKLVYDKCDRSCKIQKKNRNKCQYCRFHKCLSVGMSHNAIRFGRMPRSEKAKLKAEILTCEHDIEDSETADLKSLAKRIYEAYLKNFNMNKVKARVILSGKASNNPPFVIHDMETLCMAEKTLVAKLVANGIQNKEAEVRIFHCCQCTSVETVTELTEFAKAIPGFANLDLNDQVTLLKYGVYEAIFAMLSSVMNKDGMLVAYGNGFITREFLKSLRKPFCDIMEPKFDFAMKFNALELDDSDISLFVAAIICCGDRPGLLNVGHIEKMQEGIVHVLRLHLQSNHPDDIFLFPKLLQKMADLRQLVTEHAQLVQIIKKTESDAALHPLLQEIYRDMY

| Compound | max response |
| --- | --- |
| O=C(O)COc1ccc(Cl)cc1Cl | 0.368% [middle of 4 runs] |
| c1ccc(N=Nc2ccccc2)cc1 | -0.415% and -1.69% |
| CCOCN(C(=O)CCl)c1c(C)cccc1CC | -0.344% and -1.51% |
| CNC(=O)O/N=C/C(C)(C)SC | 4.62% and -1.35% and -3.37% |
| CCNc1nc(Cl)nc(NC(C)C)n1 | 3.27% and 0.807% |
| ClC1=C(Cl)C2(Cl)C3C(Cl)C=CC3C1(Cl)C2(Cl)Cl (stereo not given) | 4.41% |
| ClC(Cl)=C(c1ccc(Cl)cc1)c1ccc(Cl)cc1 | 21.8% and 11.7% and 4.05% |
| C/C=C/c1ccc2c(c1)OCO2 | -6.18% |

Target: Nuclear receptor ROR-gamma (Homo sapiens) (UniProt P51449)
Test: qHTS assay for small molecule antagonists of the retinoid-related orphan receptor gamma (ROR-gamma) signaling pathway (AID 651802); note: nearly all actives have a fitted effect of over 60% in size; note: potency is the fitted concentration of half-maximal effect;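 for activity change, negative = inhibition: luciferase reporter luminescence driven by ROR response element; % is set by controls: 0 for no effect and ±100 for the full control effect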
Details: ROR-gamma antagonist cell reporter assay; series mostly up to 92.2 µM; activity change, negative = inhibition: at the top concentration
In short: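 CHO cells with TET-inducible ROR-gamma and RORE-luciferase reporter, dosed then doxycycline-induced. After 16 h at 37C, One-Glo luminescence read; decreased signal indicates antagonism.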

Nuclear receptor ROR-gamma (Homo sapiens), sequence (P51449 whole entry, looked up): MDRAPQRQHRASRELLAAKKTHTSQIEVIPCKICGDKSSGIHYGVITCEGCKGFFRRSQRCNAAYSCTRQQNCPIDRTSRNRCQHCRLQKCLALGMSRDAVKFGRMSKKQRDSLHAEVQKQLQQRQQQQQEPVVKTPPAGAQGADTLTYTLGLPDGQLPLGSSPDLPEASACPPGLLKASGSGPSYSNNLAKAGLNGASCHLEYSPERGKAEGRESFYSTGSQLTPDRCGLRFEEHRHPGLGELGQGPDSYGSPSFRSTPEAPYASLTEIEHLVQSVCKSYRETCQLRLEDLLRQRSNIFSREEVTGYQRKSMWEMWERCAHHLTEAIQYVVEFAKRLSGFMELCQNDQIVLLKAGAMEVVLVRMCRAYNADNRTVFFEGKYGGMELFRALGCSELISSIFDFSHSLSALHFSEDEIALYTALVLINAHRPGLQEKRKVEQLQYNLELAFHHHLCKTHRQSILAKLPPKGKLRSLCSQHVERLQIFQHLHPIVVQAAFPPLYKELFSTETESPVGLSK

| Compound | Potency | activity change, negative = inhibition [%] |
| --- | --- | --- |
| ClC1=C(Cl)C2(Cl)C3C4C=CC(C4)C3C1(Cl)C2(Cl)Cl (stereo not given) | 23.7 µM (active) |  |
| O=S1OCC2C(CO1)C1(Cl)C(Cl)=C(Cl)C2(Cl)C1(Cl)Cl (stereo not given) | 21.1 µM (active) |  |
| c1ccc(N=Nc2ccccc2)cc1 |  | 4.97 |
| CCOCN(C(=O)CCl)c1c(C)cccc1CC |  | -27.9 |
| CNC(=O)O/N=C/C(C)(C)SC |  | -10.3 |
| CCNc1nc(Cl)nc(NC(C)C)n1 |  | 15.5 |
| C=CCc1ccc(OC)cc1 |  | 1.7 |
| ClC1=C(Cl)C2(Cl)C3C4CC(C5OC45)C3C1(Cl)C2(Cl)Cl (stereo not given) | 13.3 µM (active) |  |
| ClC(Cl)=C(c1ccc(Cl)cc1)c1ccc(Cl)cc1 | 37.6 µM (active) and 33.5 µM (active) |  |
| C/C=C/c1ccc2c(c1)OCO2 |  | -13.5 |
| C=CCc1ccc2c(c1)OCO2 |  | 21.3 |
| COP(=S)(OC)Oc1ccc([N+](=O)[O-])cc1 |  | -12.7 |

Test system: not listed separately
Test: qHTS assay for small molecule agonists of the antioxidant response element (ARE) signaling pathway measured by Nrf2-dependant transcriptional activity (AID 720636; active = well fitted curve in the direction sought with a large enough effect in the repeat runs; an effect the other way counts as inactive or inconclusive; note: % of control where 0% means no effect)
Details: ARE-luc HepG2, Nrf2 luciferase reporter, 16 h; series mostly up to 92.4 µM; activation: at the top concentration
In short: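 Nrf2-dependent transcription read as ONE-Glo luciferase signal from ARE-luc HepG2 reporter cells after 16 hr compound treatment at 37 C, 5% CO2, in assay medium with 1% dialyzed FBS.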

| Compound | outcome | activation [%] |
| --- | --- | --- |
| O=C(O)COc1ccc(Cl)cc1Cl | inactive |  |
| ClC1=C(Cl)C2(Cl)C3C4C=CC(C4)C3C1(Cl)C2(Cl)Cl (stereo not given) |  | -1.77 |
| O=S1OCC2C(CO1)C1(Cl)C(Cl)=C(Cl)C2(Cl)C1(Cl)Cl (stereo not given) |  | -1.19 |
| c1ccc(N=Nc2ccccc2)cc1 |  | 0.935 |
| CNC(=O)O/N=C/C(C)(C)SC | inactive |  |
| CCNc1nc(Cl)nc(NC(C)C)n1 | inactive |  |
| C=CCc1ccc(OC)cc1 |  | 0.477 |
| ClC1=C(Cl)C2(Cl)C3C(Cl)C=CC3C1(Cl)C2(Cl)Cl (stereo not given) |  | -1.25 |
| ClC1=C(Cl)C2(Cl)C3C4CC(C5OC45)C3C1(Cl)C2(Cl)Cl (stereo not given) |  | -0.782 |
| ClC(Cl)=C(c1ccc(Cl)cc1)c1ccc(Cl)cc1 | inactive |  |
| C/C=C/c1ccc2c(c1)OCO2 |  | 2.43 |
| C=CCc1ccc2c(c1)OCO2 |  | -1.26 |
| COP(=S)(OC)Oc1ccc([N+](=O)[O-])cc1 | inactive |  |
